According to PubChem BioAssay (NCI):
About 83,000 compounds went through this panel and 20% of them were active in at least one assay; those are over-represented in the sample as a whole.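 Each cell line was grown in a 96-well plate and treated with one concentration of compound for 48 hours. Values below 10 were considered active.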 Values without a mark were called inactive. Active and inactive are the calls of the source.

These compounds were tested on HL-60(TB) leukemia (assay: NCI-60 one-dose screen, 48 h (100 = growth as untreated, 0 = no growth, -100 = all killed)). Conditions: 10 µM unless noted.
Protocol: Growth inhibition of the HL-60(TB) human tumor cell line is measured as a screen for anti-cancer activity. Cells are grown in 96 well plates and exposed to the test compound for 48 hours. Compounds are tested at a single concentration, which is 10^-5 M for most compounds. The reported endpoint is percent growth (GI% or GIPRCNT), where numbers from 0 - 100% represent growth inhibition, and numbers from -100% - 0 represent cell death. For example, a value of 40 represents 60% growth inhibition. A value of 0 means no net growth occurred over the course of the experiment. A value of -40 indicates 40% of cells at the beginning of the experiment died by the end of the experiment. A value of -100 means all cells are dead at the end of the experiment.
NCI-60 Human Tumor Cell Lines Screen was performed using the standard one-dose NCI protocol, which is described in more detail at https://dtp.cancer.gov/discovery_development/nci-60/default.htm.
Compounds with GIPRCNT values below 10 were considered active. Activity score was based on GIPRCNT using the following formula: […]
Score is 0 for GIPRCNT values of 100 or above, 50 for GIPRCNT values of 0, and 100 for GIPRCNT values of -100.
Compound `CN1C(=O)C2(Nc3cc(Cl)ccc3S2)c2cc(Cl)ccc21` (stereo not given) has a growth of 97.8%.
`COC(=O)c1ccc2c(c1)c1c(C)c3cnccc3c(C)c1n2C` was tested, and the growth was -2.92% (active).
`CCCCCCCCCCCCCCCC[N+]1(C)CCOCC1` was tested, and the growth was -59.5% (active).
With `CCCCN(CCCC)c1cc(C(=O)CCCCCN)c2ccccc2n1` the growth was -67.9% (active).
`COC(=O)c1cc2oc(/C=N/NC(=O)c3cc4oc(-c5cccc(C(F)(F)F)c5)cc4[nH]3)cc2n1Cc1ccccc1` gave a growth of 69.9%.
Compound `COc1cc(/C=C/c2nc(Nc3ccc(S(=O)(=O)Nc4cc(C)on4)cc3)c3ccccc3n2)ccc1O` has a growth of 27.4%.
With `COc1ccc(/C=N/NC(=O)c2ccc(S(C)(=O)=O)cc2)cc1OC` the growth was 54.1%.
`CC(C)[C@@H]1C=C2CC[C@H]3[C@](C)(CN)CCC[C@]3(C)[C@H]2CC1` gave a growth of 70.1%.
`NS(=O)(=O)c1cc(=O)[nH]c(=O)[nH]1` gave a growth of 114%.
`NC(=O)SCC(=O)Nc1ccccc1-c1ccccc1` gave a growth of 80.3%.
Compound `NC1=Nc2cc(OCCCCN3Cc4ccccc4C3)c(OCC3CC3)cc2C12CCCC2` has a growth of 20.2%.
Compound `COC(=O)C(CC(=O)c1ccc(-c2ccccc2)cc1)c1ccccc1` (stereo not given) has a growth of 15.4%.
For `CC1(C)CC([P+](c2ccccc2)(c2ccccc2)c2ccccc2)=NN1`, the growth was -49.2% (active).
With `OCC1OC(n2cnc3c(Cl)ncnc32)CC1O` (stereo not given) the growth was 121%.
For `CSc1nc(N)c2c(n1)NC(c1ccccc1)C1CCc3ccccc3C1=N2` (stereo not given), the growth was 26.4%.
Work on `COc1cc(NC(=O)c2cc(OC)c3ccn(C)c3c2)cc2c1C[C@]1(C)CC[C@@H](O)C(C)(C)[C@H]1O2` yielded a growth of 31.5%.
With `O=C(/C=C/c1ccccc1)C(Br)C(Br)c1ccccc1` (stereo not given) the growth was -41.8% (active).
`O=S(=O)(NCCNc1nccc(-c2c(-c3ccc(F)cc3)nc3sccn23)n1)c1ccc2ccccc2c1` gave a growth of 88.1%.
For `Cc1nn(-c2ccc(-c3ccc(OC(F)(F)F)cc3)cc2)c2nc(-c3ccccc3)nc(N)c12`, the growth was 100%.
Compound `[Cl-].[Rh+3].c1ccc(-c2ccnc3c2ccc2c(-c4ccccc4)ccnc23)cc1.c1ccc(-c2ccnc3c2ccc2c(-c4ccccc4)ccnc23)cc1.c1ccc(-c2ccnc3c2ccc2c(-c4ccccc4)ccnc23)cc1` has a growth of 99.9%.
Work on `O=C(/C=C/c1ccc([N+](=O)[O-])cc1)c1ccccc1` yielded a growth of 35.1%.
Work on `CCCCCCCCCCCCNCCCc1ccccc1` yielded a growth of 32.3%.
For `O=c1[nH]c(-c2cn(-c3ccc(Cl)cc3)nn2)nc2ccccc12`, the growth was 100%.
`COC(=O)CC/C(C)=N\Nc1ccc([N+](=O)[O-])cc1` gave a growth of 24.5%.
`C=C1C(=O)O[C@H]2[C@H]1CC/C(C=Nc1c(N)cc(F)cc1Br)=C\CC[C@@]1(C)O[C@@H]21` showed a growth of 37.1%.
`O=S(=O)(Nc1ccc(OC(F)F)cc1)c1ccc(-c2cnc(C3CC3)o2)cc1` gave a growth of 64.7%.
With `CN1CCN(CCCCCN=c2cc3c(=O)n(CCCCCN4CCN(C)CC4)c(=O)c4c(NCCCCCN5CCN(C)CC5)cc5c(O)n(CCCCCN6CCN(C)CC6)c(=O)c2c5c4-3)CC1` the growth was 51.5%.
In the case of `O=C(/C=C/c1cccc([N+](=O)[O-])c1)c1ccc(Nc2nc(Nc3ccc(F)cc3)nc(Nc3ccc(Cl)cc3)n2)cc1`, the growth is reported as -42.1% (active).
`COc1ccc([C@H]2[C@H](C(=O)Nc3cccnc3)c3ccccc3C(=O)N2c2ccccc2)cc1` gave a growth of 90.2%.
Work on `COc1ccc(-c2nc(N/N=C/c3cccc(O)c3)nc(N3CCOCC3)c2C#N)cc1` yielded a growth of 49.2%.
For `CCN(CC)CCCC(C)NCCCNc1cccc2cccnc12` (stereo not given), the growth was -5.92% (active).
For `Oc1c(CN2CCCC2)cc(CSCc2ccccc2)c2cccnc12`, the growth was -23.7% (active).
`COc1ncnc2[nH]cc(CN3CCN(c4ccc(F)cc4)CC3)c12` showed a growth of 101%.
With `CCOC(=O)C1CCN(S(=O)(=O)/N=C2/NC(=O)NC2=C(Cl)Cl)CC1` the growth was -45.9% (active).
For `C=CCn1c(SCC(=O)Nc2ccc(C(=O)/C=C/c3cc(OC)c(OC)c(OC)c3)cc2)nnc1-c1cc(-c2ccc(S(N)(=O)=O)cc2)nc2ccccc12`, the growth was 57.5%.
In the case of `O=C(/C=C/C(=O)c1ccccc1)c1ccccc1`, the growth is reported as 57.3%.
For `Cc1cc(C)nc(SC2=C(Nc3ccc(C)c(Cl)c3)C(=O)N(Cc3ccccc3)C2=O)n1`, the growth was 26.1% [30 µM].
`CCCn1nc(C(=O)N2CCCCC2)c2c1CCC(N1CCC(c3ccncc3)CC1)C2` (stereo not given) was tested, and the growth was 96.6%.
For `COc1ccc(-c2nc(/C=C3\C(=O)N(C)c4ccccc43)c3ccccn23)cc1`, the growth was 41.1%.
Compound `CN1CCN(C(=O)COc2ccc(/C=C3\CC4C5CC=C6CC(Cl)CCC6(C)C5CCC4(C)C3=O)cc2)CC1` (stereo not given) has a growth of 38.3%.
